# Experimental data: PubChem BioAssay
# Where “and” joins values, the source holds several entries; their conditions need not be identical. Identical values can stand only once. A structure can be active in one record and inactive in another. Calls of active or inactive are those of the source.
# How the values were obtained:
# [1] = tested on: PRMT1 (protein arginine N-methyltransferase 1); assay: small molecules binding arginine methyltransferase PRMT1 – biochemical, small-molecule microarray, 635 nm fluorescence, primary screen (AID 1088); details: higher = more signal;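 note: binding of Prmt1 protein to compounds spotted on small-molecule microarray slides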
# [2] = growth effects on S. cerevisiae YJM789 – YJM789 clinical isolate, OD600, 24 h, basal, primary screen (AID 1089); details: higher = more signal, called active from +8 up or from −8 down;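 note: growth of clinical yeast isolate S. cerevisiae YJM 789 seeded 1000 cells per well; test concentration not given here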
# [3] = S. pombe growth modifiers, basal conditions – strain 972, OD600, 24 h, no modulator, primary screen (AID 1090);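 note: basal condition with compound alone and no growth modifier present; test concentration not given here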; details: S. pombe 972 growth, higher = more signal, called active from +8 up or from −8 down
# [4] = budding yeast growth modifiers under rapamycin – strain BY4716, OD600, 96 h, primary screen (AID 1091); note: test concentration not given here; details: S. cerevisiae BY4716 + rapamycin, higher = more signal, called active from +8 up or from −8 down
# [5] = biological target: Torsin-1A-interacting protein 2 (Homo sapiens) (UniProt Q8NFQ8); assay: small molecules binding lysate-expressed LULL1 – cell lysate, human LULL1 lysate, 635/667 nm fluorescence, primary screen (AID 1092); details: small-molecule microarray, hLULL1 lysate binding, 635 nm fluorescence; higher = more signal;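 note: probe is lysate of COS7 cells overexpressing human LULL1; score merges per-feature 667 nm fluorescence with signal-to-noise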
# [6] = optical density change of DRC41 E. coli – strain DRC41, OD650, 24 h, E. coli filamentation project, primary screen (AID 1093);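 note: MC1000 strain lacking acrAB efflux and sulA so SOS filamentation is blocked; test concentration not given here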; details: E. coli DRC41 growth, higher = more signal, called active from +8 up or from −8 down
# [7] = probe aLefty2 binding to arrayed compounds – biochemical, biotinylated probe, 635/667 nm fluorescence, primary screen (AID 1094); details: small-molecule microarray, higher = more signal;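 note: score merges spot fluorescence near 667 nm with spot signal-to-noise ratio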
# [8] = tested on: Noggin (protein binding on small-molecule microarray); assay: small molecules binding Noggin protein – biochemical, 635/667 nm fluorescence, primary screen (AID 1095); details: 635 nm fluorescence, higher = more signal;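 note: score merges 667 nm feature fluorescence with signal to noise over triplicate slides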
# [9] = biological target: Neurogenic locus notch homolog protein 3 (Homo sapiens) (UniProt Q9UM47); assay: small molecules binding NOTCH3 protein – biochemical, 635/667 nm fluorescence, primary screen (AID 1096); details: small-molecule microarray, 635 nm fluorescence, higher = more signal
# [10] = probe aEGFR binding to arrayed compounds – biochemical, biotinylated probe, 635/667 nm fluorescence, primary screen (AID 1097); details: small-molecule microarray, higher = more signal;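 note: probe is a biotinylated anti-EGFR antibody binding compounds printed on slides; score combines fluorescence near 667 nm and signal to noise of each spot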
# [11] = tested on: Plasmodium falciparum Sir2 (PF13_0152, Sir2A); assay: Plasmodium falciparum Sir2A binding compounds – biochemical, small-molecule microarray, 635 nm fluorescence, primary screen (AID 1098); details: fluorescence 635 nm, higher = more signal;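 note: score merges spot fluorescence intensity with its signal-to-noise ratio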
# [12] = probe aDKK1 binding to arrayed compounds – biochemical, biotinylated probe, 635/667 nm fluorescence, primary screen (AID 1099); details: small-molecule microarray, higher = more signal;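 note: score merges 667nm spot fluorescence with signal to noise across triplicate slides; reference of the scale not given here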
# [13] = probe aCHRDL2 binding to arrayed compounds – biochemical, biotinylated probe, 635/667 nm fluorescence, primary screen (AID 1100); details: small-molecule microarray, higher = more signal
# [14] = change in splice reporter luminescence, either direction, cell-based, HEK293, spliceosome inhibition project, primary screen (AID 1101); details: HEK293 splicing luciferase reporter, 24 h, higher = more signal, called active from +8 up or from −8 down;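 note: HEK293 cells carrying a splicing-competent luciferase reporter gene; test concentration not given here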
# [15] = biological target: Fibroblast growth factor 10 (Homo sapiens) (UniProt O15520); assay: compounds binding fibroblast growth factor 10 – biochemical, small-molecule microarray, 635 nm fluorescence, primary screen (AID 1102); details: FGF10 binding, fluorescence 635 nm, higher = more signal
# [16] = tested on: glycogen synthase kinase-3 (GSK3A per assay name; protocol says GSK3B); assay: compounds binding glycogen synthase kinase-3 – biochemical, small-molecule microarray, 635 nm fluorescence, GSK3A, primary screen (AID 1103); details: fluorescence 635 nm, higher = more signal; note: the record names both GSK3A and GSK3B
# [17] = biological target: Epidermal growth factor receptor (Homo sapiens) (UniProt P00533); assay: compounds binding epidermal growth factor receptor – biochemical, small-molecule microarray, 635 nm fluorescence, primary screen (AID 1104); details: EGFR binding, higher = more signal;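 note: score merges 667 nm emission intensity with spot signal to noise over triplicate slides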
# [18] = biological target: Follistatin-related protein 3 (Homo sapiens) (UniProt O95633); assay: compounds binding follistatin-related protein 3 – biochemical, small-molecule microarray, 635 nm fluorescence, primary screen (AID 1105); details: FSTL3 binding, higher = more signal;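 note: score merges emission near 667 nm and signal to noise per printed spot across three slides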
# [19] = biological target: Dickkopf-related protein 1 (Homo sapiens) (UniProt O94907); assay: small molecules binding DKK1 protein – biochemical, small-molecule microarray, 635 nm fluorescence scan, primary screen (AID 1106); details: higher = more signal;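 note: score merges emission near 667 nm with signal to noise over three replicate slides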
# [20] = tested on: Inhibin beta A chain (activin A); assay: small molecules binding activin A – biochemical, small-molecule microarray, 635 nm fluorescence scan, primary screen (AID 1107); details: INHBA, higher = more signal;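 note: mouse activin A protein probed at 4.33 µg/mL on printed slides; score merges bound-protein fluorescence near 667 nm with spot signal-to-noise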
# Sequence of Neurogenic locus notch homolog protein 3 (Homo sapiens) (Q9UM47 whole entry, looked up): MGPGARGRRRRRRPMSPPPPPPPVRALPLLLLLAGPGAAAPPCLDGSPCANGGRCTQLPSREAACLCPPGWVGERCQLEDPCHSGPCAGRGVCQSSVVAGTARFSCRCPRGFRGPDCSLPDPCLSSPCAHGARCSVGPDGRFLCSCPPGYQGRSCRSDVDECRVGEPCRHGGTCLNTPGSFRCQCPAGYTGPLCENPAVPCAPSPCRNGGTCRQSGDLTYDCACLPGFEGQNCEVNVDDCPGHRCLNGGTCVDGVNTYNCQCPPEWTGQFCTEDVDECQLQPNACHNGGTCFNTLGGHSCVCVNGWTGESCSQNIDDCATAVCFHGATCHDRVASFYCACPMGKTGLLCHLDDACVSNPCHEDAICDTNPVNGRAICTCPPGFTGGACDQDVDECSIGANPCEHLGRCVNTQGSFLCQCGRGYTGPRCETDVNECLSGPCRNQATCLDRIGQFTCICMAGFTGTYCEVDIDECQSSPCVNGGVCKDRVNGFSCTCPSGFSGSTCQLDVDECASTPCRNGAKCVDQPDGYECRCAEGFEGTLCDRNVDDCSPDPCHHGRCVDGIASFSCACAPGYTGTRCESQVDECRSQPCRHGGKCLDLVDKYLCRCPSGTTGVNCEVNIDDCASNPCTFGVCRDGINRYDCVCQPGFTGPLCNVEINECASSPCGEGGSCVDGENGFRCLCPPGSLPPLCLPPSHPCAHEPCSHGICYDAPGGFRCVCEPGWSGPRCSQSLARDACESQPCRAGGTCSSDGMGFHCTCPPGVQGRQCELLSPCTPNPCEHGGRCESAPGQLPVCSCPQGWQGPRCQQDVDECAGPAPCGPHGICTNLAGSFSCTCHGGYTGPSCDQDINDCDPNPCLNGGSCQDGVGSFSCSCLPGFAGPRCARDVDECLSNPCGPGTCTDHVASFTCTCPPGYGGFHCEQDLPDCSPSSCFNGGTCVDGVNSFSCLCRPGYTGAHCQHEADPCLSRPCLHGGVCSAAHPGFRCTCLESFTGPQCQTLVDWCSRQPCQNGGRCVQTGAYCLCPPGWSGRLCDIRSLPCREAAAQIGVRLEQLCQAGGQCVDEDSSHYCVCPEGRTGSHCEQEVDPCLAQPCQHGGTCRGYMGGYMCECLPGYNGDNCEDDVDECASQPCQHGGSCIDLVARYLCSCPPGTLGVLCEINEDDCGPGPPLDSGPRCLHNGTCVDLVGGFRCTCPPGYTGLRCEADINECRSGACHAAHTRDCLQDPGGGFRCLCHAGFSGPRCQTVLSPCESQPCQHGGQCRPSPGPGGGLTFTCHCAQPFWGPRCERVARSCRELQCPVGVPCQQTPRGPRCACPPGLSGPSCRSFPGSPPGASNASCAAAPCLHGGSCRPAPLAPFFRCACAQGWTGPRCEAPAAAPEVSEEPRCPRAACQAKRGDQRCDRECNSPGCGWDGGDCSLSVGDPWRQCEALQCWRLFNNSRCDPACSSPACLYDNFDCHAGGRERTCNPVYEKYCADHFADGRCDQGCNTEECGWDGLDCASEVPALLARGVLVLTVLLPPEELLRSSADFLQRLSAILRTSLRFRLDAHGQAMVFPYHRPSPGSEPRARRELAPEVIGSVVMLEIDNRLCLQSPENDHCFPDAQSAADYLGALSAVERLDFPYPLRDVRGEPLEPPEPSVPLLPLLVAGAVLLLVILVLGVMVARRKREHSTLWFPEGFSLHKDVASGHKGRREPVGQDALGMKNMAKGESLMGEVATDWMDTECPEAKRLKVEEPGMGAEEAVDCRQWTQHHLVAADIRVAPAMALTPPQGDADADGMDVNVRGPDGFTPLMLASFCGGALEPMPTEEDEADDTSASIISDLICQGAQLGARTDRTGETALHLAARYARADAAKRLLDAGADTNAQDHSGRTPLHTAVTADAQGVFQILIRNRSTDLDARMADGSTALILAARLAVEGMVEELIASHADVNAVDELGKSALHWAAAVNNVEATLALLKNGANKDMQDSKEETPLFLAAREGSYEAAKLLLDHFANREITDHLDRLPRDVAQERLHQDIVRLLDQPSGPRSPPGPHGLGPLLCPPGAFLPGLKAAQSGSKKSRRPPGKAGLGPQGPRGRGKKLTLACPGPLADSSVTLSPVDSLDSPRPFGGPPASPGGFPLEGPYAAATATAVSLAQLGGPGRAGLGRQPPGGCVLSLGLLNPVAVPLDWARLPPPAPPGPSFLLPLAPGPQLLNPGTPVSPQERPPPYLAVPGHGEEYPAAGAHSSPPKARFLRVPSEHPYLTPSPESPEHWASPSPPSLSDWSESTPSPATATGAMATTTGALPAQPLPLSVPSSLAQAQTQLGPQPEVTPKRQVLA
# Sequence of Torsin-1A-interacting protein 2 (Homo sapiens) (Q8NFQ8 whole entry, looked up): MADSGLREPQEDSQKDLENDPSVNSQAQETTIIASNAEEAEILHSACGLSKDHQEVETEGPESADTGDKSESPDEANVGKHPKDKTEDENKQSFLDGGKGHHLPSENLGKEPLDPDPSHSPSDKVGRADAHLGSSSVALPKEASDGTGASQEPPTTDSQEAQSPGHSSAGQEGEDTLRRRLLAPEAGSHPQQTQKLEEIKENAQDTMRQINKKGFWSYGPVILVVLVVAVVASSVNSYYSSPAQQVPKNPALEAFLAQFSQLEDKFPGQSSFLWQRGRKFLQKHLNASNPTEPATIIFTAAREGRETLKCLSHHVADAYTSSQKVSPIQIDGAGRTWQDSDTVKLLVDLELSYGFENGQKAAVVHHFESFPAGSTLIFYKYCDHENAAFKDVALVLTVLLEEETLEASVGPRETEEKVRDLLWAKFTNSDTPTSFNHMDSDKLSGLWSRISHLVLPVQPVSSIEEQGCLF
# Sequence of Follistatin-related protein 3 (Homo sapiens) (O95633 whole entry, looked up): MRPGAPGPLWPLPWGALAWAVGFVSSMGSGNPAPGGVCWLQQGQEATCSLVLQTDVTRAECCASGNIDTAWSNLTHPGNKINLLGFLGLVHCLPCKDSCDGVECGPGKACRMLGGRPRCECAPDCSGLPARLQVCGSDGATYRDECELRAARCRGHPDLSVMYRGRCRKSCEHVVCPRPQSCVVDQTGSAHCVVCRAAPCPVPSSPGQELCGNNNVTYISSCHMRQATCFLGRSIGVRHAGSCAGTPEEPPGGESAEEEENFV
# Sequence of Epidermal growth factor receptor (Homo sapiens) (P00533 whole entry, looked up): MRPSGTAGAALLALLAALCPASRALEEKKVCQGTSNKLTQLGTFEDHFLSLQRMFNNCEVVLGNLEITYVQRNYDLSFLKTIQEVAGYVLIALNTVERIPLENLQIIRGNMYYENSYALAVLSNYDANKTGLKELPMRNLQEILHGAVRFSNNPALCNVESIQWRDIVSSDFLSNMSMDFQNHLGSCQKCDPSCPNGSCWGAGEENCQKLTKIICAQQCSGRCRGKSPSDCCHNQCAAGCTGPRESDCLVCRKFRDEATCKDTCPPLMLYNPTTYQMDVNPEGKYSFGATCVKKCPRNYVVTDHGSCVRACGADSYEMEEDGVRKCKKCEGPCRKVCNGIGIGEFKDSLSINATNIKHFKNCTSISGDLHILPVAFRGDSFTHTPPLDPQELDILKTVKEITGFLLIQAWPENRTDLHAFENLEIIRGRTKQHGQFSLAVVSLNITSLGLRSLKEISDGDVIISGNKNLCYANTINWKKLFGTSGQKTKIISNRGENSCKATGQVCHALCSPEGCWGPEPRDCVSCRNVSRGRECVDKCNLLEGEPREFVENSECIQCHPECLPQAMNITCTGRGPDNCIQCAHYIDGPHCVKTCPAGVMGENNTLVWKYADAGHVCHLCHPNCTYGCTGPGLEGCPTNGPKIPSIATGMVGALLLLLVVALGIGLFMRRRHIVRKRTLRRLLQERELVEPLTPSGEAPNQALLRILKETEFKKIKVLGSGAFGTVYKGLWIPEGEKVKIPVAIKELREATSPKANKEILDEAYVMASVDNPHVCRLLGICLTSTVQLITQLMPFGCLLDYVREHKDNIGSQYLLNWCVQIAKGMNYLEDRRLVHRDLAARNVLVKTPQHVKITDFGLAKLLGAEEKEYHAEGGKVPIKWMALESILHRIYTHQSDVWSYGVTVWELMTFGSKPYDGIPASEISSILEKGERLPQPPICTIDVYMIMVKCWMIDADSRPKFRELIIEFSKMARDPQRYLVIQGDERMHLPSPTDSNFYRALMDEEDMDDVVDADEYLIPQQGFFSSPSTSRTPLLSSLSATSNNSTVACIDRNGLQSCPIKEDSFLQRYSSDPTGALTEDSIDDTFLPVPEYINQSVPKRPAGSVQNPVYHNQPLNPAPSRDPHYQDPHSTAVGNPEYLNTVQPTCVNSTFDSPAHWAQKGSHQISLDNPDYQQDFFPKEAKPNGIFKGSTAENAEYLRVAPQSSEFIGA
# Sequence of Dickkopf-related protein 1 (Homo sapiens) (O94907 whole entry, looked up): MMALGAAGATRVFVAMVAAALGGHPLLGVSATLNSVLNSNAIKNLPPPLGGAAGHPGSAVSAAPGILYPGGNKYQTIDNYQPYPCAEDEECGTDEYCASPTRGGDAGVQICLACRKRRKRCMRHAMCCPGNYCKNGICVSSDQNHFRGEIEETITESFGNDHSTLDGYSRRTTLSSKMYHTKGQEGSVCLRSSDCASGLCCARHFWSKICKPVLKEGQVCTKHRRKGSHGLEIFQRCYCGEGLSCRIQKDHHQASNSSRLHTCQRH
# Sequence of Fibroblast growth factor 10 (Homo sapiens) (O15520 whole entry, looked up): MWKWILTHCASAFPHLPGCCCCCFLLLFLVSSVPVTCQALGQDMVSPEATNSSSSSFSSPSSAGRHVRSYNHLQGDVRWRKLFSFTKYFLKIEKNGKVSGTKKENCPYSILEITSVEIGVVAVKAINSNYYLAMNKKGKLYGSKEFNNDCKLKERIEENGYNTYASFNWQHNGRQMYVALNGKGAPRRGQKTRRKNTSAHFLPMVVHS
Compound,composite z-score [1],z-score [2],z-score [3],z-score [4],composite z-score [5],z-score [6],composite z-score [7],composite z-score [8],composite z-score [9],composite z-score [10],composite z-score [11],composite z-score [12],composite z-score [13],z-score [14],composite z-score [15],composite z-score [16],composite z-score [17],composite z-score [18],composite z-score [19],composite z-score [20]
CCCNC(=O)OC[C@H]1O[C@H](CCON=C(C)CCC(=O)OC[C@H]2O[C@H](C#Cc3ccccc3)C=C[C@@H]2Oc2ccc(C)cc2)C=C[C@@H]1Oc1ccc(OC)cc1,-0.164,-0.142 (inactive),-0.0152 (inactive),0.794 (inactive),-0.575,0.165 (inactive),-0.251,-0.346,-0.574,-0.12,0.352,-0.193,-0.148,-0.301 (inactive),-0.397,-0.952,-0.501,-0.637,-0.121,0.711
C[N+](C)(C)CCCCCCNC(=O)[C@H]1C[C@H]2C(=O)N[C@@H](CCCC[N+](C)(C)C)C(=O)N2[C@H]1c1ccc(O)cc1,0.258 and -0.147,0.166 (inactive) and 0.547 (inactive),0.268 (inactive) and -0.656 (inactive),0.122 (inactive) and 0.411 (inactive),0.106 and 0.967,0.595 (inactive) and -0.0409 (inactive),-0.0322 and -0.0179,0.938 and 0.161,-0.275 and -0.316,-0.151 and -0.236,0.819 and 1.44,-0.359 and -0.0843,-0.304 and 0.224,-0.616 (inactive) and -0.146 (inactive),0.508 and -0.456,-0.253 and -0.528,0.28 and -0.409,0.41 and -0.414,0.867 and 0.455,0.469 and 1.16
CCOC(=O)[C@@H]1CC2O[C@]23C[C@@H]1C(=O)N1CCC[C@@H]1[C@H]3O[Si](C)(C)C(C)(C)C (stereo not given in full),-1.64 and -0.147,-0.418 (inactive) and -1.22 (inactive),-1.05 (inactive) and -0.791 (inactive),-0.435 (inactive) and -0.321 (inactive),-1.04 and 0.179,-0.458 (inactive) and -0.86 (inactive),-0.357 and -0.0163,-0.355 and 0.12,-0.868 and -0.199,-0.12 and -0.0314,-0.494 and -0.107,-0.557 and -0.234,-0.645 and -0.63,0.559 (inactive) and 0.577 (inactive),-0.438 and 0.433,-0.755 and 0.491,-0.133 and -0.303,-0.937 and 0.184,0.389 and 0.364,0.456 and 0.999
C[N+](C)(C)CCCCCCNC(=O)[C@@H]1C[C@@H]2C(=O)N[C@@H](CCCC[N+](C)(C)C)C(=O)N2[C@@H]1c1ccc(O)cc1,1 and 1.3,0.272 (inactive) and 0.534 (inactive),0.352 (inactive) and 0.356 (inactive),0.02 (inactive) and 0.327 (inactive),0.611 and 2.02,0.392 (inactive) and -0.176 (inactive),-0.0356 and -0.117,1.21 and 1.28,0.643 and 0.994,-0.122 and -0.128,0.892 and 0.579,-0.126 and -0.175,0.229 and 0.305,-0.0316 (inactive) and 0.431 (inactive),0.606 and 0.803,-0.115 and 0.255,0.0444 and -0.539,0.8 and 0.827,1.11 and 0.869,0.908 and 0.391
C=C[C@@H](OC)[C@H](O)c1ccc(OCCO)cc1,0.194 and -0.0886,-0.0303 (inactive) and -2.64 (inactive),0.331 (inactive) and -1.68 (inactive),-0.603 (inactive) and -0.883 (inactive),1.5 and -0.567,-0.443 (inactive) and 2.25 (inactive),-0.0466 and -0.0666,-0.902 and -0.131,-0.19 and -0.876,-0.383 and -0.265,1.43 and -0.202,0.644 and -0.649,0.75 and 0.283,-0.462 (inactive) and -2.83 (inactive),-0.72 and -1.24,-0.586 and -1.15,-1.55 and -0.957,-0.782 and -0.109,-1.06 and -0.955,-0.294 and -1.79
CCOC(=O)C[C@H]1[C@H](OC(=O)c2ccccc2-c2ccccc2)[C@@H](NC(=O)Cc2ccc(OC)cc2)c2cc(OCCCO)ccc2N1C(=O)Cc1ccc(OC)cc1,0.407 and -0.949,-0.0142 (inactive) and -0.0701 (inactive),-0.572 (inactive) and 0.18 (inactive),0.843 (inactive) and 0.39 (inactive),1.46 and -0.199,2.39 (inactive) and -0.335 (inactive),0.139 and -0.176,0.0766 and -0.182,0.784 and -0.204,0.0084 and -0.142,0.463 and -0.568,0.659 and -0.038,0.675 and 0.58,-1.05 (inactive) and -0.311 (inactive),0.57 and -0.0746,0.348 and -0.607,-0.111 and -0.847,0.223 and -0.624,-0.215 and -0.331,0.29 and 0.764
COC(=O)C1=C(C)N(Cc2ccccc2)C2=C(C(=O)c3ccccc3)[C@H](c3ccccc3)[C@@](O)(C(=O)OC)C(=O)N2[C@@H]1c1ccccc1,0.518 and 0.722,0.504 (inactive) and 0.653 (inactive),-0.413 (inactive) and -0.0902 (inactive),34.6 (active) and 0.863 (inactive),0.886 and 0.23,0.591 (inactive) and 0.311 (inactive),0.0039 and -0.115,0.495 and 0.653,0.858 and 0.808,0.127 and -0.123,0.419 and 0.36,-0.0581 and -0.208,-0.178 and -0.433,-1.7 (inactive) and 0.839 (inactive),0.654 and 0.495,0.739 and 0.519,0.392 and 0.353,0.626 and 0.53,0.638 and 0.349,-0.0471 and -0.0052
